Laboratory results: PubChem BioAssay (NCATS)
Inconclusive results are not listed. A number with no mark means an inactive call. The source made the active and inactive calls. The call rests on the fitted dose curve.

Experiment: Primary qHTS for inhibitors of MERS-S pseudo-typed particle cell entry (AID 1479149); further: nearly all actives have a fitted effect of over 60% in size
Settings: MERS-S pseudotyped particle entry, luciferase; series mostly up to 57.1 µM; activity change, negative = inhibition: at the top concentration
On the % scale 0 is the no-effect control and ±100 the full control effect.

SMILES | outcome | activity change, negative = inhibition
Cc1c(C(C)C)c(=O)n(-c2ccccc2)n1C | inactive | –
CC(=O)Oc1cccc(O)c1 | – | -22.5%
O=S(=O)(O)c1ccc(O)cc1 | inactive | –
O=C(O)CSCC(=O)NC1CCSC1=O (stereo unspecified) | – | 0.43%
CC(C(=O)O)c1ccc(C(=O)c2ccccc2)s1 (stereo unspecified) | inactive | –
CCCCCCCCCCCCCCCC(=O)OC(C)C | inactive | –
CC(CN(C)C)C(C)(O)Cc1ccc(Cl)cc1 (stereo unspecified) | inactive | –
OC[C@H]1O[C@H](O[C@]2(CCl)O[C@H](CCl)[C@@H](O)[C@@H]2O)[C@H](O)[C@@H](O)[C@H]1Cl | inactive | –
CC[N+](CC)(CCNC(=O)C(=O)NCC[N+](CC)(CC)Cc1ccccc1Cl)Cc1ccccc1Cl | inactive | –
COc1cc(C(=O)NC2CCCNC2)cc(OC)c1OC (stereo unspecified) | inactive | –
COc1ccc2cc([C@H](C)C(=O)O)ccc2c1 | inactive | –
Cc1c[nH]c2ccccc12 | inactive | –
CC(C)(C)NCC(O)COc1ccccc1OCC1CCCO1 (stereo unspecified) | inactive | –
CCOC(=O)c1ccccc1O | – | -1.04%
COc1cc2c3cc1Oc1cc(ccc1O)C[C@@H]1c4c(cc(OC)c(O)c4Oc4ccc(cc4)C[C@@H]3N(C)CC2)CC[N+]1(C)C | – | -8.77%
O=C(O)c1cc(=O)c2c(OCC(O)COc3cccc4oc(C(=O)O)cc(=O)c34)cccc2o1 | inactive | –
NCCCCCC(=O)O | – | 4.38%
CO[C@@]1(NC(=O)CSC[C@@H](N)C(=O)O)C(=O)N2C(C(=O)O)=C(CSc3nnnn3C)CS[C@@H]21 | inactive | –
NC(=O)c1ncn([C@@H]2O[C@H](CO)[C@@H](O)[C@H]2O)c1O | inactive | –

SMILES | outcome | activity change, negative = inhibition
Cc1ncc([N+](=O)[O-])n1CC(C)O (stereo unspecified) | inactive [at 114 µM] | –
NC(=O)c1ccccc1O | inactive | –
CCC[C@@]1(CCc2ccccc2)CC(O)=C([C@H](CC)c2cccc(NS(=O)(=O)c3ccc(C(F)(F)F)cn3)c2)C(=O)O1 | – | -50.9%
CC(=O)CC(c1ccccc1)c1c(O)c2ccccc2oc1=O (stereo unspecified) | inactive | –
OC[C@H]1O[C@@H](n2cnc3c2NC=NC[C@H]3O)C[C@@H]1O | inactive | –
CCCCCC=CCC=CCCCCCCCC(=O)OCC | inactive | –
CCOC(=O)/C=C(C)/C=C/C=C(C)/C=C/c1c(C)cc(OC)c(C)c1C | – | 6.9%
Cn1c(=O)c2[nH]c(Br)nc2n(C)c1=O | inactive | –
C#CCN[C@@H]1CCc2ccccc21 | – | -3.96%
CCOC(=O)c1ccc(O)cc1 | inactive | –
OC[C@@H](O)[C@@H](O[C@@H]1O[C@H](CO)[C@H](O)[C@H](O)[C@H]1O)[C@H](O)[C@@H](O)CO | inactive | –
CC(=O)NCc1c(I)c(NC(C)=O)c(I)c(C(=O)O)c1I | – | -9.33%
C[C@@H](O)[C@H]1C(=O)N2C(C(=O)O)=C(SCCN=CN)C[C@H]12 | inactive | –
CCC(C(=O)NC(=O)NC(C)=O)c1ccccc1 (stereo unspecified) | – | -4.76%
CC(=O)OC(C)C[N+](C)(C)C (stereo unspecified) | inactive | –
Nc1ncnc2c1ncn2[C@@H]1O[C@H](CO)[C@@H](O)[C@H]1O | inactive | –
NS(=O)(=O)c1cc(C2(O)NC(=O)c3ccccc32)ccc1Cl (stereo unspecified) | – | -1.19%
O=C(N[C@H](CO)[C@H](O)c1ccc([N+](=O)[O-])cc1)C(Cl)Cl | inactive | –
CC(CC(C#N)(c1ccccc1)C(C)C)N(C)C (stereo unspecified) | inactive | –

Experiment: Primary qHTS for Vero E6 cytotoxicity: counterscreen for inhibitors of SARS-S pseudo-typed particle cell entry (AID 1479150)
Settings: cell viability; series mostly up to 57.1 µM; activity change, negative = cytotoxicity: at the top concentration

SMILES | activity change, negative = cytotoxicity | outcome
Cc1c(C(C)C)c(=O)n(-c2ccccc2)n1C | 2.7% | –
CC(=O)Oc1cccc(O)c1 | – | inactive
O=S(=O)(O)c1ccc(O)cc1 | – | inactive
O=C(O)CSCC(=O)NC1CCSC1=O (stereo unspecified) | – | inactive
CC(C(=O)O)c1ccc(C(=O)c2ccccc2)s1 (stereo unspecified) | 0.944% | –
CCCCCCCCCCCCCCCC(=O)OC(C)C | 1.95% | –
CC(CN(C)C)C(C)(O)Cc1ccc(Cl)cc1 (stereo unspecified) | – | inactive
OC[C@H]1O[C@H](O[C@]2(CCl)O[C@H](CCl)[C@@H](O)[C@@H]2O)[C@H](O)[C@@H](O)[C@H]1Cl | 3.93% | –
CC[N+](CC)(CCNC(=O)C(=O)NCC[N+](CC)(CC)Cc1ccccc1Cl)Cc1ccccc1Cl | – | inactive
COc1cc(C(=O)NC2CCCNC2)cc(OC)c1OC (stereo unspecified) | -6.02% | –
COc1ccc2cc([C@H](C)C(=O)O)ccc2c1 | 2.07% | –
Cc1c[nH]c2ccccc12 | 0.869% | –
CC(C)(C)NCC(O)COc1ccccc1OCC1CCCO1 (stereo unspecified) | – | inactive
CCOC(=O)c1ccccc1O | -4.31% | –
COc1cc2c3cc1Oc1cc(ccc1O)C[C@@H]1c4c(cc(OC)c(O)c4Oc4ccc(cc4)C[C@@H]3N(C)CC2)CC[N+]1(C)C | – | inactive
O=C(O)c1cc(=O)c2c(OCC(O)COc3cccc4oc(C(=O)O)cc(=O)c34)cccc2o1 | – | inactive
NCCCCCC(=O)O | – | inactive
CO[C@@]1(NC(=O)CSC[C@@H](N)C(=O)O)C(=O)N2C(C(=O)O)=C(CSc3nnnn3C)CS[C@@H]21 | 2.49% | –
NC(=O)c1ncn([C@@H]2O[C@H](CO)[C@@H](O)[C@H]2O)c1O | – | inactive

SMILES | activity change, negative = cytotoxicity | outcome
Cc1ncc([N+](=O)[O-])n1CC(C)O (stereo unspecified) | 1.07% [at 114 µM] | –
NC(=O)c1ccccc1O | -7.74% | –
CCC[C@@]1(CCc2ccccc2)CC(O)=C([C@H](CC)c2cccc(NS(=O)(=O)c3ccc(C(F)(F)F)cn3)c2)C(=O)O1 | – | inactive
CC(=O)CC(c1ccccc1)c1c(O)c2ccccc2oc1=O (stereo unspecified) | -0.0519% | –
OC[C@H]1O[C@@H](n2cnc3c2NC=NC[C@H]3O)C[C@@H]1O | -12.2% | –
CCCCCC=CCC=CCCCCCCCC(=O)OCC | -1.99% | –
CCOC(=O)/C=C(C)/C=C/C=C(C)/C=C/c1c(C)cc(OC)c(C)c1C | – | inactive
Cn1c(=O)c2[nH]c(Br)nc2n(C)c1=O | – | inactive
C#CCN[C@@H]1CCc2ccccc21 | -1.4% | –
CCOC(=O)c1ccc(O)cc1 | 0.198% | –
OC[C@@H](O)[C@@H](O[C@@H]1O[C@H](CO)[C@H](O)[C@H](O)[C@H]1O)[C@H](O)[C@@H](O)CO | 2.36% | –
CC(=O)NCc1c(I)c(NC(C)=O)c(I)c(C(=O)O)c1I | 3.59% | –
C[C@@H](O)[C@H]1C(=O)N2C(C(=O)O)=C(SCCN=CN)C[C@H]12 | -7.13% | –
CCC(C(=O)NC(=O)NC(C)=O)c1ccccc1 (stereo unspecified) | 1.93% | –
CC(=O)OC(C)C[N+](C)(C)C (stereo unspecified) | 2.69% | –
Nc1ncnc2c1ncn2[C@@H]1O[C@H](CO)[C@@H](O)[C@H]1O | – | inactive
NS(=O)(=O)c1cc(C2(O)NC(=O)c3ccccc32)ccc1Cl (stereo unspecified) | -2.15% | –
O=C(N[C@H](CO)[C@H](O)c1ccc([N+](=O)[O-])cc1)C(Cl)Cl | -3.34% | –
CC(CC(C#N)(c1ccccc1)C(C)C)N(C)C (stereo unspecified) | 4.94% | –
